# Reference: the supplement of paper PMC9135407
# “And” between values parts separate entries of the source, which are not always exact repeats. Equal values may be shown once. Where a name gives a salt, the structure may show the parent alone. In all, about 5,800 compounds went through this assay and about 620 (11%) showed activity. The full list was thinned out, with actives kept by preference. Unmarked numbers belong to inactive results.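 How the source made its calls: active = score above a cut-off or among the top three wells of a plate; in these data no inactive exceeds 0.85.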
# Test system: primary human hepatic stellate cells (donor 1)
# Experiment: scaled lipid accumulation score (0 = DMSO-like, 1 = nortriptyline-like); higher = stronger HSC inactivation (lipid re-accumulation), active = hit call of the paper
# Conditions: 48 h
# [1] = library stock concentration: 1 mM
# [2] = library stock concentration: 3.33 mM
# [3] = library stock concentration: 10 mM
# [4] = library stock concentration: 80 uM
# [5] = library stock concentration: 400 uM
# [6] = library stock concentration: 2 mM
structure (smiles),measurement,setting,value
CCCCCCCCCCCCCCCCOC[C@H](COP(=O)([O-])OCCCCCC[N+](C)(C)C)OC(C)=O [Hexanolamino PAF C-16],scaled lipid accumulation score,[1],≤ 0
Cc1ccc(-n2[nH]c(C)c(N=Nc3cccc(-c4cccc(C(=O)O)c4)c3O)c2=O)cc1C [Eltrombopag],scaled lipid accumulation score,[2],0.081
same,scaled lipid accumulation score,[3],0.077
COc1cccc2cc(-c3nc([C@H]4CC[C@H](C(=O)O)CC4)n4ncnc(N)c34)[nH]c12,scaled lipid accumulation score,[4],≤ 0
same,scaled lipid accumulation score,[5],0.061
same,scaled lipid accumulation score,[6],≤ 0
same,scaled lipid accumulation score,[2],0.043
same,scaled lipid accumulation score,[3],≤ 0
C[C@H]1C[C@@H]2[C@H]([C@@H](O)C[C@@]3(C)[C@H]2CC[C@]3(O)C(=O)COC(=O)CCC(=O)O)[C@@]2(C)C=CC(=O)C=C12 [Methylprednisolone sodium succinate],scaled lipid accumulation score,library stock concentration: 4 mM,0.015
N#CSc1cc(SC#N)c(N)nc1N,scaled lipid accumulation score,[2],0.46
same,scaled lipid accumulation score,[3],0.53
NC(Cn1ccc(=O)c(O)c1)C(=O)O (centres undefined) [Mimosine],scaled lipid accumulation score,,≤ 0
same,scaled lipid accumulation score,[3],≤ 0
CCCCC[C@H](O)/C=C/[C@H]1CC[C@H](O)[C@@H]1CCCCCCC(=O)O [11-deoxy Prostaglandin F1.alpha.],scaled lipid accumulation score,[1],≤ 0
"CCCCC(C)(C)[C@H](O)/C=C/[C@H]1CCC(=O)[C@@H]1C/C=C\CCCC(=O)O [11-deoxy-16,16-dimethyl Prostaglandin E2]",scaled lipid accumulation score,[1],0.098
CN1CCN(CCCN2c3ccccc3Sc3ccc(S(=O)(=O)N(C)C)cc32)CC1 [Thioproperazine dimesylate],scaled lipid accumulation score,,0.733
CN1CCN(CC/C=C2\c3ccccc3Sc3ccc(S(=O)(=O)N(C)C)cc32)CC1 [Thiothixene],scaled lipid accumulation score,library stock concentration: 4.5 mM,0.856 (active)
Cl.OCCN1CCN(CC/C=C2/c3ccccc3Sc3ccc(Cl)cc32)CC1 [Zuclopenthixol hydrochloride],scaled lipid accumulation score,,0.995 (active)
CN1CCN(CC/C=C2/c3ccccc3Sc3ccc(S(=O)(=O)N(C)C)cc32)CC1,scaled lipid accumulation score,[3],0.722
Cl.Cl.OCCN1CCN(CC/C=C2/c3ccccc3Sc3ccc(C(F)(F)F)cc32)CC1 [cis-(Z)-Flupenthixol dihydrochloride],scaled lipid accumulation score,[3],1.01 (active)
CN1CCN(CC/C=C2/c3ccccc3Sc3ccc(S(=O)(=O)N(C)C)cc32)CC1 [Thiothixene],scaled lipid accumulation score,[3],0.435
CCCCC[C@H](O)C/C=C1/C(=O)C=C[C@@H]1C/C=C\CCCC(=O)O [D12-Prostaglandin J2],scaled lipid accumulation score,[1],≤ -0.021
CC(=N)NCc1cccc(CN)c1 [1400W dihydrochloride],scaled lipid accumulation score,[3],≤ -0.006
Cc1oc(S(=O)(=O)N2CCCCC2)cc1NC(=O)Nc1ccccc1,scaled lipid accumulation score,[1],≤ 0
Cc1cc(/N=N/c2cc(S(=O)(=O)O)c(C)cc2C)c(N)cc1O [Ischemin],scaled lipid accumulation score,[4],≤ 0
same,scaled lipid accumulation score,[5],≤ 0
same,scaled lipid accumulation score,[6],≤ 0
same,scaled lipid accumulation score,[3],≤ 0
COC(=O)CC(NC(=O)C(C)NC(=O)C(NC(=O)OCc1ccccc1)C(C)C)C(=O)CF (centres undefined),scaled lipid accumulation score,[2],≤ 0
same,scaled lipid accumulation score,[3],0.101
Cc1cc(C)c(S(=O)(=O)Nc2ccccc2C(F)(F)F)c(C)c1,scaled lipid accumulation score,[3],0.002
CC/C=C\C/C=C\C/C=C\C/C=C\C/C=C\CCCC(=O)O [Eicosapentaenoic acid (20:5 n-3)],scaled lipid accumulation score,[1],0.009
CC/C=C\C/C=C\C/C=C\C/C=C\C/C=C\CCCC(=O)O [Eicosapentaenoic Acid],scaled lipid accumulation score,[1],0.001
CCCC[C@H](CCC(=O)O)NC(=O)CCCCCCc1ccccc1,scaled lipid accumulation score,[1],≤ 0
CCCCCCCCCCCCCCCC(=O)OCC(COP(=O)(O)O)OC(=O)CCCCCCCCCCCCCCC (centres undefined) [Dipalmitoylphosphatidic acid],scaled lipid accumulation score,[1],≤ -0.021
CC1(C)CCC(c2ccc(Cl)cc2)=C(CN2CCN(c3ccc(C(=O)NS(=O)(=O)c4ccc(N[C@H](CCN5CCOCC5)CSc5ccccc5)c(S(=O)(=O)C(F)(F)F)c4)cc3)CC2)C1 [ABT-263 (Navitoclax)],scaled lipid accumulation score,[2],0.024
same,scaled lipid accumulation score,[3],0.048
Cc1cnc(Nc2ccc(F)cc2Cl)nc1-c1c[nH]c(C(=O)N[C@H](CO)c2cccc(Cl)c2)c1,scaled lipid accumulation score,[4],≤ -0.001
same,scaled lipid accumulation score,[5],≤ -0.001
same,scaled lipid accumulation score,[6],≤ -0.001
same,scaled lipid accumulation score,[3],≤ -0.001
Cc1cc(NC(=O)Nc2ccc3c(ccn3C)c2)sn1,scaled lipid accumulation score,[3],0.129
CC(C)c1cc(-c2n[nH]c(=O)n2-c2ccc3c(ccn3C)c2)c(O)cc1O [Ganetespib] [listing 1 of 2 here],scaled lipid accumulation score,[6],0.915 (active)
same,scaled lipid accumulation score,[3],0.885 (active)
CC(C)c1cc(-c2n[nH]c(=O)n2-c2ccc3c(ccn3C)c2)c(O)cc1O [Ganetespib] [listing 2 of 2 here],scaled lipid accumulation score,[4],0.602
same,scaled lipid accumulation score,[5],0.802
CC(C)c1cc(-c2n[nH]c(=O)n2-c2ccc3c(ccn3C)c2)c(O)cc1O [Ganetespib (STA-9090)],scaled lipid accumulation score,[2],0.691
same,scaled lipid accumulation score,[3],0.649
CCCCCCCCCCCCCCP(=O)(O)O [Tetradecyl Phosphonate],scaled lipid accumulation score,[1],≤ 0
CN(C)C(=O)[C@H](O)[C@H](Cc1ccccc1)NC(=O)c1cc2cc(Cl)ccc2[nH]1,scaled lipid accumulation score,[2],0.007
same,scaled lipid accumulation score,[3],≤ 0 and 0.127
O=c1[nH]c2ccccc2n1CCCN1CCN(C(c2ccccc2)c2ccccc2)CC1 [Oxatomide],scaled lipid accumulation score,library stock concentration: 4.7 mM,0.191
COc1ccccc1C1(O)CCN(CCCn2c3ccccc3c3ccccc32)CC1 [NNC 05-2090 hydrochloride],scaled lipid accumulation score,[3],0.491
Cc1ccc2c(=O)c3ccccc3n(CCCN)c2c1C,scaled lipid accumulation score,[3],0.501
C[C@@H]1CN(CCCn2c3ccccc3c3ccccc32)C[C@H](C)N1.Cl.Cl [Rimcazole dihydrochloride],scaled lipid accumulation score,[3],1.34 (active)
CCCCCCCCNC(=O)Cc1c(C)n(C(=O)c2ccc(Cl)cc2)c2ccc(OC)cc12 [Indomethacin N-octyl amide],scaled lipid accumulation score,[1],≤ 0
O=C(O)/C=C/CCCCCCCCC(=O)O [Traumatic Acid],scaled lipid accumulation score,[1],≤ 0
O=C1Nc2ccc(I)cc2C1=Cc1cc(Br)c(O)c(Br)c1,scaled lipid accumulation score,[2],≤ 0
same,scaled lipid accumulation score,[3],0.083
